Results: PubChem BioAssay AID1159580 (chemical genetic matrix, 2015)
Where “and” joins values, the source holds several entries; their conditions need not be identical. Identical values can stand only once. Hit rate of the full screen: of about 5,500 compounds, about 2,000 (36%) were called active. Roughly 18% stayed inconclusive and do not appear here. No stated cut-off is given here; in the data, active means normalized growth mostly below about 0.91 (no sharp cut-off); inconclusive means no clear call, values can overlap the other calls; inactive means mostly above about 0.92. The list shows a part of the results.

Test: chemical genetic growth profiling, strain panel (AID 1159580);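 further: tested at 20 µM; growth read once vehicle control cultures reached saturation at 30 °C; 1 = growth at the plate median or of vehicle wells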
Settings: S. cerevisiae deletion strains, growth OD

Measured: normalized growth

NC(N)=Nc1nc(CSCCC(N)=NS(N)(=O)=O)cs1
inactive: locus YAL013W, strain DEP1, stronger effect = lower value 1 | locus YAL021C, strain ccr4, stronger effect = lower value 0.996 | locus YAL026C, strain drs2, stronger effect = lower value 0.995 | locus YAL030W, strain snc1, stronger effect = lower value 0.982 | locus YAL040C, strain CLN3, stronger effect = lower value 0.997 | locus YBL061C, strain skt5, stronger effect = lower value 0.978 | locus YBR009C, strain hhf1, stronger effect = lower value 1.01 | locus YBR021W, strain FUR4, stronger effect = lower value 0.996 | locus YBR023C, strain chs3, stronger effect = lower value 0.997 | locus YBR171W, strain sec66, stronger effect = lower value 0.958 | locus YBR229C, strain ROT2, stronger effect = lower value 1 | locus YBR231C, strain swc5, stronger effect = lower value 0.959 | locus YBR279W, strain paf1, stronger effect = lower value 0.997 | locus YCL011C, strain gbp2, stronger effect = lower value 0.993 | locus YCL016C, strain dcc1, stronger effect = lower value 0.992 | locus YCL029C, strain bik1, stronger effect = lower value 1.02 | locus YCL061C, strain MRC1 (second series), stronger effect = lower value 1.01 | locus YCL069W, strain vba3, stronger effect = lower value 0.991 | locus YCR088W, strain abp1, stronger effect = lower value 0.978 | locus YDL005C, strain med2, stronger effect = lower value 0.974 | locus YDL035C, strain GPR1, stronger effect = lower value 1 | locus YDL040C, strain nat1, stronger effect = lower value 0.969 | locus YDL074C, strain BRE1, stronger effect = lower value 1.03 | locus YDL101C, strain DUN1, stronger effect = lower value 1.01 | locus YDL134C, strain PPH21, stronger effect = lower value 1.01 | locus YDL185W, strain tfp1, stronger effect = lower value 1.01 | locus YDL192W, strain arf1, stronger effect = lower value 1.01 | locus YDR001C, strain nth1, stronger effect = lower value 0.972 | locus YDR069C, strain doa4, stronger effect = lower value 0.968 | locus YDR101C, strain arx1, stronger effect = lower value 1.01 | locus YDR137W, strain rgp1, stronger effect = lower value 1 | locus YDR150W, strain NUM1, stronger effect = lower value 0.996 | locus YDR159W, strain sac3, stronger effect = lower value 0.986 | locus YDR162C, strain NBP2, stronger effect = lower value 1.01 | locus YDR195W, strain ref2 0.969 | locus YDR297W, strain sur2, stronger effect = lower value 0.997 | locus YDR318W, strain mcm21, stronger effect = lower value 1.02 | locus YDR334W, strain swr1, stronger effect = lower value 0.967 | locus YDR335W, strain msn5, stronger effect = lower value 0.968 | locus YDR363W, strain ESC2, stronger effect = lower value 0.999 | locus YDR388W, stronger effect = lower value 1.01 | locus YDR392W, strain spt3, stronger effect = lower value 1.02 | locus YDR502C, strain sam2, stronger effect = lower value 1 | locus YEL003W, strain gim4, stronger effect = lower value 0.983 | locus YEL037C, strain rad23, stronger effect = lower value 0.975 | locus YEL061C, strain CIN8 (second series), stronger effect = lower value 0.992 | locus YEL061C, strain CIN8, stronger effect = lower value 1.01 | locus YER002W, strain NOP16, stronger effect = lower value 1 | locus YER015W, strain faa2, stronger effect = lower value 0.986 | locus YER016W, strain bim1, stronger effect = lower value 1.01 | locus YER110C, stronger effect = lower value 1.01 | locus YER111C, strain swi4, stronger effect = lower value 0.991 | locus YER155C, strain BEM2 (second series), stronger effect = lower value 0.988 | locus YER155C, strain BEM2, stronger effect = lower value 1 | locus YER167W, strain BCK2, stronger effect = lower value 1.01 | locus YFR010W, strain ubp6, stronger effect = lower value 1 | locus YGL078C, strain dbp3, stronger effect = lower value 1 | locus YGL086W, strain mad1, stronger effect = lower value 0.996 | locus YGL167C, strain pmr1, stronger effect = lower value 0.961 | locus YGL173C, strain kem1, stronger effect = lower value 0.976 | locus YGL227W, strain vid30, stronger effect = lower value 0.964 | locus YGL240W, strain doc1, stronger effect = lower value 0.973 | locus YGL248W, strain PDE1, stronger effect = lower value 0.985 | locus YGL253W, strain hxk2, stronger effect = lower value 0.991 | locus YGR078C, strain PAC10, stronger effect = lower value 1.03 | locus YGR229C, strain SMI1, stronger effect = lower value 0.989 and 0.992 | locus YGR252W, strain gcn5, stronger effect = lower value 0.993 | locus YHR013C, strain ard1, stronger effect = lower value 1.01 | locus YHR027C, strain rpn1, stronger effect = lower value 0.993 | locus YHR030C, strain SLT2, stronger effect = lower value 1.01 and 0.989 | locus YHR079C, strain IRE1 (second series), stronger effect = lower value 1.01 | locus YHR079C, strain IRE1, stronger effect = lower value 0.972 | locus YHR094C, strain hxt1, stronger effect = lower value 1.01 | locus YHR129C, strain ARP1, stronger effect = lower value 1.01 | locus YHR142W, strain chs7, stronger effect = lower value 0.959 | locus YHR200W, strain rpn10, stronger effect = lower value 1.01 | locus YIL066C, strain RNR3, stronger effect = lower value 1.01 | locus YIL073C, strain SPO22, stronger effect = lower value 1.04 | locus YIL125W, strain kgd1, stronger effect = lower value 1 | locus YIR030C, strain dcg1, stronger effect = lower value 1.01 | locus YJL092W, strain hpr5, stronger effect = lower value 0.987 | locus YJL095W, strain BCK1 (second series), stronger effect = lower value 0.993 | locus YJL095W, strain BCK1, stronger effect = lower value 1.04 and 0.984 | locus YJL115W, strain asf1, stronger effect = lower value 0.983 | locus YJL129C, strain trk1, stronger effect = lower value 0.944 | locus YJL134W, strain LCB3, stronger effect = lower value 1 | locus YJL154C, strain vps35, stronger effect = lower value 0.983 | locus YJL164C, strain tpk1, stronger effect = lower value 1.01 | locus YJL166W, strain qcr8, stronger effect = lower value 0.981 | locus YJL168C, strain set2, stronger effect = lower value 1.01 | locus YJL187C, strain SWE1 (second series), stronger effect = lower value 1.02 | locus YJL187C, strain SWE1, stronger effect = lower value 0.984 | locus YJR043C, strain POL32, stronger effect = lower value 1.01 | locus YJR066W, strain TOR1, stronger effect = lower value 0.921 | locus YJR075W, strain HOC1, stronger effect = lower value 1.01
